# According to PubChem BioAssay (NCATS):
# Results filed as inconclusive are left out. Where a call stands in place of a potency, no number is given. The source made the active and inactive calls. Unless noted, the call rests on the fitted dose curve; in most records, active means well fitted curve in the direction sought with a large enough effect; inconclusive means small, poorly fitted or top-dose-only effect, or another doubt; inactive means no such curve, though single readings can be large; an effect the other way counts as inactive or inconclusive.
# Experiments:
# [1] = A High-Content qHTS Against Drug Library for the Identification of Small Molecules that Inhibit DYT1 Early Onset Primary Dystonia-Associated Cell Pathology (AID 1645839; calls by dose curve)
# Outline: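 High-content imaging quantified EGFP-TorsinA mislocalization in HEK293-derived cells inducibly expressing DYT1 mutant torsinA, after 48 h exposure to compound given together with tetracycline induction. Cell count served as a toxicity channel alongside %pathology.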
# [2] = biological target: Cytochrome P450 2C9 (Homo sapiens) (UniProt P11712); test: Cytochrome P450 family 2 subfamily C member 9 (CYP2C9) small molecule antagonists: luciferase biochemical (cell-free) qHTS assay (AID 1645842; active means well fitted curve in the direction sought with a large enough effect in the repeat runs; an effect the other way counts as inactive or inconclusive; further: nearly all actives have a fitted effect of over 55% in size)
# Outline: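 P450-Glo CYP2C9 system: proluciferin substrate with enzyme in mix containing 0.4% BSA, 10 min at room temperature, then NADPH regeneration solution added and incubated 1 h at 37C. Detection reagent stopped reaction; luminescence read after 20 min as RLU.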
# [3] = Cytotoxicity counterscreen for inhibitors of SARS-CoV-2 cell entry (AID 1645845; calls by dose curve; further: nearly all actives have a fitted effect of over 50% in size)
# Outline: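 ATP-content luminescence (ATPLite 1step, 15 min RT) read after 48 h compound exposure of Expi293F cells stably expressing human ACE2; normalized to cells-only wells and media-only wells.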
# [4] = Primary qHTS to identify inhibitors of SARS-CoV-2 cell entry (AID 1645846; calls by dose curve; further: nearly all actives have a fitted effect of over 45% in size); details: activity change, negative = inhibition: at 57.1 µM (top of the series) unless noted
# Outline: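 HEK293-ACE2 (Expi293F, stable hACE2), 1500 cells/well, o/n 37C; cpd 23 nL pin, 1 h; MLV-PP w/ SARS-CoV-2-S (Wuhan-Hu-1, Δ19 C-term); 48 h 37C; Bright-Glo luminescence; normalized vs S-PP and bald PP.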
# [5] = Primary qHTS for inhibitors of nuclear receptor binding SET domain protein 2 (NSD2) in an isogenic RCH-ACV NSD2 p.E1099K mutant (9B) (AID 1645876); further: nearly all actives have a fitted effect of over 70% in size
# [6] = Primary qHTS for inhibitors of nuclear receptor binding SET domain protein 2 (NSD2) in an RCH-ACV wild type WT cells (2C) (AID 1645877); further: nearly all actives have a fitted effect of over 70% in size
# [7] = biological target: Cytochrome P450 2D6 (Homo sapiens) (UniProt P10635); test: Cytochrome P450 family 2 subfamily D member 6 (CYP2D6) small molecule antagonists: luciferase biochemical (cell-free) qHTS assay (AID 1645840; active means well fitted curve in the direction sought with a large enough effect in the repeat runs; an effect the other way counts as inactive or inconclusive; further: nearly all actives have a fitted effect of over 55% in size; further: potency means the concentration at half of the fitted maximal effect)
# Outline: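 P450-Glo CYP2D6 system: proluciferin substrate converted by enzyme to luciferin, read by luminescence proportional to activity. Enzyme-substrate mix with compound 10 min at room temperature, then NADPH regeneration 1 h before detection reagent.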
# [8] = biological target: N-terminal Xaa-Pro-Lys N-methyltransferase 1 (Homo sapiens) (UniProt Q9BV86); test: Confirmatory qHTS for Inhibitors of N-terminal methyltransferase 1 (NTMT1): MTaseGlo Assay (AID 1645874);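 further: luminescence from SAH made as NTMT1 methylates SPKRIA peptide using SAM; nearly all actives have a fitted effect of over 65% in size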
# Outline: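 Enzyme mix (125 nM NTMT1, 100 uM SAM) + compound, 15 min RT; + 1 uM SPKRIA, 30 min RT, dark; MTase-Glo reagent 30 min, detection solution 30 min; luminescence. % inhibition vs no-enzyme/DMSO controls, 4-parameter Hill fit.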
# [9] = Primary qHTS for small molecule stabilizers of the endoplasmic reticulum resident proteome: Secreted ER Calcium Modulated Protein (SERCaMP) assay (AID 1508630)
# Outline: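 The SH-SY5Y reporter protocol was run at 3 concentrations up to 38.3 uM (primary) or 11 concentrations (follow-up): 16 h compound, 100 nM thapsigargin for 4 h, then extracellular luciferase luminescence.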
# Chain of Cytochrome P450 2D6 (Homo sapiens) (P10635 whole entry, looked up): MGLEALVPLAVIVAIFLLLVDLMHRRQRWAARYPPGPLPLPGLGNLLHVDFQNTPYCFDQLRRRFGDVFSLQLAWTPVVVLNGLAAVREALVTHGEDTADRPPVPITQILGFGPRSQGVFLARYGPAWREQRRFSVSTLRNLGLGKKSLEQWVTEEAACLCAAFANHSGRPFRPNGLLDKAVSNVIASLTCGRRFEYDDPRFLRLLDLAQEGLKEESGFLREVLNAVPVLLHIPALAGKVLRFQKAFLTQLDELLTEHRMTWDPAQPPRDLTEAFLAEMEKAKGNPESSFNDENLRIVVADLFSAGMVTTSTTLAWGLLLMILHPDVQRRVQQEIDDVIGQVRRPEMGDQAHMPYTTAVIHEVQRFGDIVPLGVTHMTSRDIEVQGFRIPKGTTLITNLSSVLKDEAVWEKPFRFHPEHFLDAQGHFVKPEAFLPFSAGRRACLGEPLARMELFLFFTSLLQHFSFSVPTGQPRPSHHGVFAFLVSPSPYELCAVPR
# Chain of Cytochrome P450 2C9 (Homo sapiens) (P11712 whole entry, looked up): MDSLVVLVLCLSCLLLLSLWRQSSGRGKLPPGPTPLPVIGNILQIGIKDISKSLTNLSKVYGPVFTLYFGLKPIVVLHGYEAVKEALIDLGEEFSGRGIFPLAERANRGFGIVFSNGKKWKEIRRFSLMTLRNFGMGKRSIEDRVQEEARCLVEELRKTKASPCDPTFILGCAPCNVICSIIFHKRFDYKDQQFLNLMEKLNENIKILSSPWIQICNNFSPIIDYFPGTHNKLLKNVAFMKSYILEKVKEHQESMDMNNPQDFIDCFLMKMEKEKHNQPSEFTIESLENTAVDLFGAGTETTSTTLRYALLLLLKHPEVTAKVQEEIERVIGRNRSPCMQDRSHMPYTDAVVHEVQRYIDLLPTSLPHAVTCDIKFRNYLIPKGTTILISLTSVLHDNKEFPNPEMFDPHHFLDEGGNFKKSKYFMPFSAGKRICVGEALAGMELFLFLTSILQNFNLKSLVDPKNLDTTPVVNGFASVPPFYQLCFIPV
# Chain of N-terminal Xaa-Pro-Lys N-methyltransferase 1 (Homo sapiens) (Q9BV86 whole entry, looked up): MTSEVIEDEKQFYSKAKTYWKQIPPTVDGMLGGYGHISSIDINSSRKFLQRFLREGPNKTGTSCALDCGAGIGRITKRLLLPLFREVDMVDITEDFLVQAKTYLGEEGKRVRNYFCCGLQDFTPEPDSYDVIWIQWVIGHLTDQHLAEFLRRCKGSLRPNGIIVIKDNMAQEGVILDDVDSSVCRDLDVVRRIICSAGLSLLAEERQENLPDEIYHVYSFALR
smiles,measurement,setting,value
C=CCC1(C(C)CC)C(=O)NC(=O)NC1=O (configuration not stated),outcome,[1],inactive
same,Potency,[2],inactive
same,Potency,[3],inactive
same,"activity change, negative = inhibition",[4],-17.9%
same,Potency,[5],inactive
same,Potency,[6],inactive
CC(=O)NC1CCSC1=O (configuration not stated),outcome,[1],inactive
same,Potency,[7],inactive
same,Potency,[5],inactive
same,Potency,[6],inactive
COc1cc(OC)c(OC)cc1C=O,outcome,[1],inactive
same,Potency,[2],inactive
same,Potency,[5],inactive
same,Potency,[6],inactive
C[C@H](N)C(=O)c1ccccc1,outcome,[1],inactive
same,Potency,[7],42.2 µM (active)
same,outcome,[8],inactive
same,Potency,[5],inactive
same,Potency,[6],inactive
c1ccc(N2CCNCC2)cc1,outcome,[1],inactive
same,Potency,[7],inactive
same,Potency,[2],inactive
same,Potency,[5],inactive
same,Potency,[6],inactive
NC(=O)CS(=O)C(c1ccccc1)c1ccccc1 (configuration not stated),outcome,[1],inactive
same,Potency,[2],inactive
same,Potency,[5],inactive
same,Potency,[6],inactive
O=C(O)c1ccc(=O)[nH]c1,outcome,[1],inactive
same,Potency,[7],inactive
same,Potency,[2],inactive
same,Potency,[5],inactive
same,Potency,[6],inactive
COc1ccc2c3c1O[C@H]1[C@H](O)CC[C@H]4[C@@H](C2)N(C)CC[C@@]341,outcome,[1],inactive
same,Potency,[7],inactive
same,Potency,[2],inactive
same,Potency,[5],inactive
same,Potency,[6],inactive
CC(Cc1ccccc1)NCCn1cnc2c1c(=O)n(C)c(=O)n2C (configuration not stated),outcome,[1],inactive
same,Potency,[7],7.01 µM (active)
same,Potency,[2],inactive
same,Potency,[5],inactive
same,Potency,[6],inactive
CC(C)(C)NCC(O)c1cc(Cl)c(N)c(C(F)(F)F)c1 (configuration not stated),Potency,[9],inactive
same,Potency,[2],inactive
same,Potency,[3],inactive
same,Potency,[5],inactive
same,Potency,[6],inactive
Clc1cccc(SC2CCNCC2)n1,outcome,[1],inactive
CCOP(=S)(OCC)Oc1ccc2c(C)c(Cl)c(=O)oc2c1,Potency,[7],15.5 µM (active)
CCCCCCCCCCCCCCCCCC(=O)O,Potency,[7],inactive
CC(=O)Nc1c(I)c(NC(C)=O)c(I)c(C(=O)O)c1I,Potency,[3],inactive
same,"activity change, negative = inhibition",[4],-1.67%
C[C@@H]1C[C@H]2[C@@H]3C[C@H](F)C4=CC(=O)C=C[C@]4(C)[C@@]3(F)[C@@H](O)C[C@]2(C)[C@@]1(O)C(=O)CO,Potency,[3],inactive
same,Potency,[4],inactive
C[N+](C)(C)CCOC(N)=O,Potency,[3],inactive
same,Potency,[4],inactive
